Several values for one entry are separate records, joined by “and”; a condition that tells them apart may be missing. Equal entries are not always repeated.

Inhibition data for 37 compounds are collected here from ChEMBL document CHEMBL3433997, “St. Jude Leishmania screening dataset” (2016).

Holding throughout (type): functional
In assay [1] the target is Solute carrier family 2, facilitated glucose transporter member 1 (Homo sapiens) (UniProt P11166). The experiment in a line: ST_JUDE_LEISH: Cytotoxicity at 2uM final concentration against transgenic Leishmania Mexicana promastigotes LmGLUT1 that are glucose transport deficient and complemented with the human glucose transporter GLUT1. Activity is measured by DNA content using SYBR green in vitro.
Chain of Solute carrier family 2, facilitated glucose transporter member 1 (Homo sapiens) (P11166 whole entry): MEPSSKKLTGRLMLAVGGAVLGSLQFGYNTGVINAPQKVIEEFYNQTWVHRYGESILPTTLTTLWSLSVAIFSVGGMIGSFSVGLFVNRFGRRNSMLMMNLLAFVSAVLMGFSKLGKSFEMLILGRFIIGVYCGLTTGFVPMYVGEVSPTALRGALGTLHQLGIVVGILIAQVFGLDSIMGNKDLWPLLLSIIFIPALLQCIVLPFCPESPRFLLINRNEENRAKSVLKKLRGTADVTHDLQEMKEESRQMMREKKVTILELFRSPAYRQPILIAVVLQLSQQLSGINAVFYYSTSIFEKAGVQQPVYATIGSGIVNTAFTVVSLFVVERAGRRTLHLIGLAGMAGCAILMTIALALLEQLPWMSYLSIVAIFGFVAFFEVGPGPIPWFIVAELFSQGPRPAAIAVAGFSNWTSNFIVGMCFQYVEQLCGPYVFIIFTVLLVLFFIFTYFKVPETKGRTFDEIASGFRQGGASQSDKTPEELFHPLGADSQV

Assay [2] deals with Hexose transporter 1 (Plasmodium falciparum) (UniProt O97467). The experiment in a line: ST_JUDE_LEISH: Cytotoxicity at 2uM final concentration against transgenic Leishmania Mexicana promastigotes LmPfHT that are glucose transport deficient and complemented with the Plasmodium falciparum hexose transporter. Activity is measured by DNA content using SYBR green in vitro.
Assay [3] has as its target Glucose transporter (Leishmania mexicana) (UniProt O61059). Description: ST_JUDE_LEISH: Cytotoxicity at 2uM final concentration against transgenic Leishmania Mexicana promastigotes LmGT2 that are glucose transport deficient and complemented with the L. Mexicana glucose transporter 2. Activity is measured by DNA content using SYBR green in vitro.

With `CC[C@H]1CN2CC[C@H]1C[C@H]2[C@H](O)c1cc(-c2cccc(F)c2)nc2ccc(OC)cc12`, the values for the inhibition in assay [1], in assay [2] and in assay [3] were 8.98%, 7.25% and 5.44%, respectively.
Taken in the same sequence, the figures for `Fc1ccc(N(c2nc(-c3cc(F)cc(C(F)(F)F)c3)cs2)C2CCNCC2)cc1` were -1.03%, -0.75% and -1.46%.
Taken in the same sequence, the figures for `O=C(/C=C/c1ccc(Cl)c(Cl)c1)N1CCC(CN2CCC(c3c(-c4ccc(F)cc4)[nH]c4ccccc34)CC2)CC1` were 0.15%, -1.9% and -4.69%.
In the case of `CC(C)CNCc1cccc(-c2ccc(CN(C(=O)c3cccs3)C3CCN(Cc4ccccc4)CC3)cc2)c1`, the figures for the inhibition in assay [1], in assay [2] and in assay [3] were 2.62%, 4.53% and 6.86%, respectively.
Taken in the same sequence, the figures for `CC[C@H]1CN2CCc3cc(OC)c(OC)cc3[C@@H]2C[C@@H]1C[C@H]1NCCc2c1cc(OC)c(OC)c2Br` were 88%, 86.6% and 84.7%.
Taken in the same sequence, the figures for `Cc1nc(C)c(-c2ccc(Oc3ccc(OC(F)(F)F)cc3)cc2)c(OC(=O)N(CCNC(C)C)C(C)C)c1Br` were 5.43%, 8.45% and 5.04%.
Taken in the same sequence, the figures for `O=C(NC1CCC(N2CCC3(CC2)C(=O)NCN3c2ccccc2)CC1)c1cc2ccccc2[nH]1` (stereo unspecified) were -0.44%, -0.89% and 0.13%.
`COc1cc(CN2CCN(c3ccnc(N(C)C4CCN(C)CC4)n3)CC2)cc(Cl)c1O`: the inhibition was determined as 5.87% in assay [1], 7.29% in assay [2] and 6.73% in assay [3].
Taken in the same sequence, the figures for `CCCCCCC(C)(C)c1cc(O)c2c(c1)OC(C)(C)c1ccncc1-2` were 1.05%, 0.83% and 3.15%.
Regarding `Cc1[nH]c2ccccc2c1C1=CCN(CCCCC2(C)C(=O)Nc3ccccc32)CC1` (stereo unspecified), the results for the inhibition in assay [1], in assay [2] and in assay [3] were 2.98%, 2.07% and -0.37%, respectively.
Taken in the same sequence, the figures for `COc1cc(C=CC(=O)N2CCC(CN3CCC(c4c[nH]c5ccccc45)CC3)CC2)cc(OC)c1` were 2.61%, 0.72% and -2.69%.
Consider `COc1cccc(C(=O)C2CC2CN2CC=C(c3c(C)[nH]c4ccccc34)CC2)c1` (stereo unspecified), for which the figures for the inhibition in assay [1], in assay [2] and in assay [3] were 1.94%, -3.97% and 4.19%, respectively.
Taken in the same sequence, the figures for `CC(=O)N(Cc1ccc(-c2ccc(CNCCc3ccccc3)cc2)cc1)C1CCN(Cc2ccccc2)CC1` were 1.67%, 1.69% and 1.11%.
Taken in the same sequence, the figures for `CSc1ccc(C[C@@H](C)NC[C@H](O)c2cccc(Cl)c2)cc1` were 2.36%, 1.34% and 2.94%.
Taken in the same sequence, the figures for `O=C(NC1CCC(CN2CCC(c3c[nH]c4ccccc34)CC2)CC1)C1(O)c2ccccc2-c2ccccc21` (stereo unspecified) were 1.4%, 2.05% and 2.03%.
On to `O=C(NC1CCC(CN2CCC(c3c[nH]c4ccccc34)CC2)CC1)c1cc(-c2ccccc2Cl)oc1C(F)(F)F` (stereo unspecified), for which the inhibition is 0.8% in assay [1], 1.05% in assay [2] and 0.55% in assay [3].
`Cc1ccc(CC(C)NCC(O)c2cccc(C(F)(F)F)c2)c(C)c1` (stereo unspecified): the inhibition in assay [1] was found to be 1.64%; in assay [2], 0.6%; in assay [3], 0.75%.
Take `Cc1ccc(CC(C)NCC(O)c2cccc(C(F)(F)F)c2)cc1` (stereo unspecified): the inhibition in assay [1] was 1.64% and 2.89%; in assay [2] it was 4.33% and 0.46%; in assay [3], 1.68% and 0.49%.
With `Oc1ccc(Cl)cc1CN1CCC(CCOC(c2ccccc2)c2ccc(Cl)cc2)CC1` (stereo unspecified), the values for the inhibition in assay [1], in assay [2] and in assay [3] were 46.7%, 25.3% and 5.18%, respectively.
Taken in the same sequence, the figures for `Cc1ccc(CC(C)NCC(O)c2cccc(C#N)c2)cc1` (stereo unspecified) were 9.34%, 13.4% and 9.79%.
As for `COC(=O)c1ccc(CC(C)NCC(O)c2cccc(C(F)(F)F)c2)cc1` (stereo unspecified), the inhibition in assay [1] was 2.79% and 2.21% and 1.58%; in assay [2], -0.93% and 1.17% and 2.06%; in assay [3], 2.89% and 0.72% and 2.04%.
On to `CN1CC=C(c2c[nH]c3ccc(-c4ccccc4)cc23)CC1`, for which the inhibition in assay [1] is 7.91%; in assay [2], 2.99%; in assay [3] it was 5.76%.
`O=C(/C=C/c1ccc(Cl)c(Cl)c1)NC1C2CCC1CC(CN1CCC(c3c[nH]c4ccccc34)CC1)C2` (stereo unspecified): the values for the inhibition in assay [1], in assay [2] and in assay [3] were 3.31%, 4.24% and 2.44%, respectively.
Taken in the same sequence, the figures for `CN(C)CCC(=O)c1ccccc1` were 3.21%, 4.48% and 1.99%.
For the compound `Cc1cccc(C(=O)Nc2ccnc(N(C)C3CCN(Cc4cccc(O)c4)CC3)c2)c1`, the figures for the inhibition in assay [1], in assay [2] and in assay [3] were 3.06%, 1.84% and 3.85%, respectively.
Take `Cc1cc(N)nc2ccc(CNCCc3ccccc3Br)cc12`: the inhibition was 1.91% in assay [1], 1.25% in assay [2] and 1.79% in assay [3].
Taken in the same sequence, the figures for `Cc1nc(N)nc(N)c1-c1cccc(Cl)c1` were 3.73%, 4.7% and 1.38%.
Taken in the same sequence, the figures for `CN1CC=C(c2csc3ccc(NC(=O)Nc4ccc(-c5ccncc5)c(Cl)c4)cc23)CC1` were 0.03%, -0.33% and 0.2%.
Taken in the same sequence, the figures for `Cc1ccc(CC(C)NCC(O)c2cccc(C(F)(F)F)c2)cc1F` (stereo unspecified) were 6.67%, 6.24% and 5.67%.
`Oc1ccc(CN2CCN(CCOC(c3ccccc3)c3ccccc3)CC2)cc1Cl`: the inhibition in assay [1] is 0.53%; in assay [2], 3.98%; in assay [3], -1.69%.
Taken in the same sequence, the figures for `COC(=O)c1ccc(CC(C)NCC(O)c2ccc3ccc4ccccc4c3c2)cc1` (stereo unspecified) were 3.1%, 1.22% and 3.14%.
Taken in the same sequence, the figures for `COc1ccc(CC(C)NCC(O)c2cccc(C(F)(F)F)c2)cc1F` (stereo unspecified) were 1.15%, 1.15% and 0.11%.
With `CC(C)CN1CCC(N(C)c2cc(NC(=O)c3cccc(F)c3)ccn2)CC1`, the values for the inhibition in assay [1], in assay [2] and in assay [3] were -1.6%, 0.49% and 0.5%, respectively.
Taken in the same sequence, the figures for `CCN(CC)CCN1C(=O)C(O)(c2ccccc2Cl)c2c1cc(C(N)=O)cc2C(F)(F)F` (stereo unspecified) were 3.25%, 2.29% and 2.69%.
Taken in the same sequence, the figures for `CC(C)CCNC(=O)c1cc(C(=O)c2cc(F)ccc2O)cn(CCC(C)C)c1=O` were 3.21%, 2.53% and 6.46%.
Taken in the same sequence, the figures for `CC(=O)C1(c2ccccc2)CCN(CCC2(c3ccc(Cl)c(Cl)c3)CN(C(=O)C3CCCC3)CCO2)CC1` (stereo unspecified) were 4.09%, 3.1% and 0.75%.
In the case of `Cc1[nH]c2cc(Cl)ccc2c1C1=CCN(CCCCC2(C)C(=O)Nc3c(F)cccc32)CC1` (stereo unspecified), the inhibition in assay [1] is 1.41%; in assay [2] it was 0.61%; in assay [3] it was 0.45%.
